Screening results deposited in PubChem BioAssay by National Center for Advancing Translational Sciences (NCATS).
Sampled rows, rich in hits. Any-hit rate of the full collection: about 11%.
G9a inh: qHTS Assay for Inhibitors of Histone Lysine Methyltransferase G9a; Histone-lysine N-methyltransferase EHMT2 (Homo sapiens), Q96KQ7; G9a H3K9 monomethylation, AlphaScreen, 2 h; Potency, µM (top dose mostly 102 µM), actives largely listed as inhibitors; actives 8.8% (n = 350,000); also: nearly all actives have a fitted effect of over 75% in size
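Readings reflect AlphaScreen signal from monomethyl-H3K9 antibody detection. HMT at 20 nM; substrate b-H3K9 500 nM; cofactor SAM 20 uM; 2 h RT reaction; compounds tested as titrations in qHTS with 15 min preincubation.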
L3MBTL1 block: qHTS Assay for the Inhibitors of L3MBTL1. Lethal(3)malignant brain tumor-like protein 1 (Homo sapiens), Q9Y468. AlphaScreen L3MBTL1–H3K9me1 peptide binding. Potency, µM (series often up to 57.1 µM), actives largely listed as inhibitors. actives 0.66% (n = 230,000). AID 485360, 2010; also: nearly all actives have a fitted effect of over 60% in size
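L3MBTL1 50 nM + b-AHA-H3(1-15)K9me1 75 nM, 30 min RT; compound added, 30 min RT; streptavidin donor/Ni-chelate acceptor beads 10 ug/mL each final, 30 min RT dark; AlphaScreen read.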
HP1b binding inh: HTS for Inhibitors of HP1-beta Chromodomain Interactions with Methylated Histone Tails; Chromobox protein homolog 1 (Homo sapiens), P83916; Potency, µM (top dose mostly 114 µM), actives largely listed as inhibitors; AlphaScreen HP1-beta / biotin-H3K9me3 peptide binding; AID 540317, 2011; actives 0.56% (n = 390,000); also: nearly all actives have a fitted effect of over 70% in size
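Compound inhibition of the preformed complex between 50 nM HP1-beta and 50 nM biotinylated H3K9me3 peptide was read by AlphaScreen. Buffer was PBS pH 7.4 with 0.01% Tween-20. Incubations ran 30 min at room temperature, with 10 ug/mL donor/acceptor beads.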
JMJD2A Tudor: qHTS Assay for Inhibitors of JMJD2A-Tudor Domain; Lysine-specific demethylase 4A (Homo sapiens), O75164; AlphaScreen JMJD2A-Tudor / H3K4me3 peptide binding; Potency, µM (doses to about 114 µM), usual class: inhibitors; actives 4.4% (n = 390,000); also: nearly all actives have a fitted effect of over 50% in size
PI5P4Ka inh: qHTS for Inhibitors of phosphatidylinositol 5-phosphate 4-kinase (PI5P4K) | PI5P4Kalpha enzyme, ADP-Glo luminescence, 60 min; active compounds read low | max response, % | actives 1.2% (n = 330,000) | AID 652105, 2013; active = max response of -50% or lower; inconclusive = between -30% and -50%; inactive = -30% or higher; also: value at the top dose of about 77 µM
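Luminescence from ADP-Glo served as readout of PI5P4Kalpha activity in a qHTS format. Reaction: enzyme, substrate, compound, ATP at 5 microM final, 60 min at RT.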
BAZ2B block: qHTS Assay for Inhibitors of BAZ2B; AlphaScreen BAZ2B-H3K14Ac peptide displacement; Potency, µM (top dose mostly 114 µM), usual class: inhibitors; actives 4.4% (n = 360,000); AID 504333, 2011; also: nearly all actives have a fitted effect of over 60% in size
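AlphaScreen displacement: compounds (up to 110uM) incubated 30 min at room temperature with a preformed 50 nM BAZ2B/50 nM biotinylated H3K14Ac peptide complex in PBS pH 7.4 with Tween-20. Donor and acceptor beads at 10 ug/mL final added, 20 min light-protected before reading.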
Numbers stand for hits; – = inactive; ? = inconclusive; · = no result shown; [ ] = remark or other dose. Unless noted, calls follow the shape of the dose curve; as a rule, active = well fitted inhibition curve with a large enough effect; inconclusive = small, poorly fitted or top-dose-only effect; inactive = no such curve, though single readings can be large or run the other way.

SMILES	G9a inh	L3MBTL1 block	HP1b binding inh	JMJD2A Tudor	PI5P4Ka inh	BAZ2B block
CCOCCCNC(=S)N1CCCN(c2nc3c(C)c(C)ccc3cc2C#N)CC1	–	–	–	–	–	–
Cc1ccccc1C(=O)Oc1ccc(Br)cc1C(=S)N1CCCC1	44.7µM	–	–	–	·	–
Cc1cc(NC(=O)c2cc(C)on2)no1	–	–	–	–	·	–
Cc1ccc(-c2nnc3ccc(SCC(=O)c4ccccc4)nn23)cc1	·	·	–	–	·	·
CCOc1cc(C(C(=O)NCC2CCCO2)N(C(=O)Cn2nnc3ccccc32)c2ccc(NC(C)=O)cc2)ccc1O (stereo not given)	44.7µM	·	–	–	–	–
CCCCNCc1cccn1-c1ccccc1	?	–	?	5µM	–	71µM
Cc1cc(S(=O)(=O)N(Cc2ccccn2)Cc2ccco2)ccc1-n1cnnn1	25µM	–	–	–	·	?
O=C(Cc1cccc2ccccc12)Nc1ccc(O)cc1C(=O)O	71µM	·	–	–	–	–
Cc1cc(C)cc(-n2cccc2/C=C2/C(=N)N3C(=NC2=O)SN=C3S(C)(=O)=O)c1	?	·	–	?	?	56µM
C#CCOCCOCCOCCNc1nc(N2CCN(C(=O)[C@H](CCCCN)n3cc([C@@H](N)[C@H](C)CC)nn3)CC2)nc(N2CCN(C(=O)[C@H](CCC(=O)O)n3cc([C@@H](N)CCCCN)nn3)CC2)n1	·	–	–	?	–	·
Cc1ccc(NC(=O)CN(C)CC(=O)Nc2ccccc2Oc2ccccc2)cc1	35.5µM	–	17.8µM	3.55µM	–	25.1µM
Cc1ccc2nc(NC(=O)CCn3cccc3)sc2c1	–	–	–	–	–	–
Cc1ccc(C)c(NC(=O)C(Cc2ccccc2)n2cccc2)c1 (stereo not given)	–	·	–	–	·	–
C=CCSc1nc(-c2ccccc2)c2cc(Cl)ccc2n1	–	–	–	–	–	–
CCCc1ccc(C2C3=C(CC(C)(C)CC3=O)NC3=C2C(=O)c2ccccc23)cc1 (stereo not given)	35.5µM	–	–	?	·	25.1µM
COc1ccc(C(=O)N(Cc2ccccc2)Cc2cccs2)c(O)c1	·	·	·	–	·	·
Cn1c(SCC(=O)N2CCCC2)nc2cccnc21	?	–	–	–	–	–
O=C1C2C3C=CC(C4CC34)C2C(=O)N1/N=C/c1ccc(-c2ccc(F)cc2[N+](=O)[O-])o1 (stereo not given)	8.9µM	·	–	?	–	?
CN(C)CCCN1c2ccc([N+](=O)[O-])cc2CCc2cc([N+](=O)[O-])ccc21	·	·	?	17.8µM	·	·
COC(=O)C1CCN(C(c2ccccc2)c2sc3nc(-c4ccco4)nn3c2O)CC1 (stereo not given)	–	·	–	–	·	–
CCOc1ccccc1CN(Cc1ccco1)S(=O)(=O)c1ccc(-n2cnnn2)c(OC)c1	8.9µM	–	–	–	·	–
CC(=O)Nc1c(C)nn(-c2ccccc2)c1N1CCC(C(=O)Nc2ccc(F)cc2Cl)CC1	–	·	–	–	·	–
C/C(CCN1CCCCc2nc(C)c(C)cc21)=N\O[C@H](C)c1cn([C@H](CO)Cc2ccccc2)nn1	56µM	–	·	·	·	–
CCCCNC(=O)C1CCN(Cc2ccc(OCc3ccccc3)cc2)CC1	11µM	–	?	3.5µM	–	?
Oc1ccc(-c2[nH]ncc2-c2ccc(Cl)cc2)c(O)c1	–	–	–	?	–	?
SMILES	G9a inh	L3MBTL1 block	HP1b binding inh	JMJD2A Tudor	PI5P4Ka inh	BAZ2B block
CC(C)CCNC(=O)C1CCN(Cc2cccc(OCc3ccccc3)c2)CC1	·	–	?	10µM	–	?
O=C1C=CC(=Nc2ccc3c(c2)Cc2cc(F)ccc2-3)O1	·	·	?	?	-58	·
Cn1c(=O)[nH]c(=O)c2[nH]c(N(Cc3ccccc3)Cc3ccccc3)nc21	50µM	–	–	?	–	?
COc1ccccc1C(=O)NC(=S)Nc1cccnc1Cl	10µM	·	?	–	?	–
CCN1CCN(C(=O)c2cnn(-c3ccc(F)cc3F)c2C2CCN(C(=O)OC(C)(C)C)CC2)CC1	–	·	–	–	·	–
Clc1cccc(N/N=C/c2ccc(N3CCOCC3)s2)c1	1.1µM	–	–	–	–	50µM
CC(C)Cn1cc(NC(=O)N2CCN(c3ccc(F)cc3)CC2)c2ccccc2c1=O	–	·	–	–	·	–
CCOc1ccc(N2C(=O)c3cccnc3C2=O)cc1	–	–	–	?	·	56.2µM
CCOC(=O)C(=O)NNc1cccc(C)c1C	0.631µM	–	–	–	–	–
COC(=O)CCCCCN1C(=O)/C(=C\c2ccncc2)SC1=S	10µM	–	?	45µM	–	25µM
COc1ccccc1NC(=O)c1c(C)cc(C)nc1SCC(=O)c1ccc(Cl)cc1	?	·	–	–	·	–
CCOc1ccc(CCNC(=O)C2CCN(c3nnc(-n4cccc4)s3)CC2)cc1	–	·	–	–	–	–
O=C(CCn1c(=O)oc2ccccc21)NCCN1CCc2ccccc2C1	?	–	–	50.1µM	·	–
COc1ccc(N2CCN(Cc3cc4c(cc3O)CCC4)CC2)cc1	?	·	–	15.8µM	·	31.6µM
Cc1cc(-n2ccnc(NCCc3ccc(S(N)(=O)=O)cc3)c2=O)ccc1Br	–	·	–	?	·	–
COc1ccc(F)cc1S(=O)(=O)n1cc(C)nc1-c1ccccc1	–	–	–	22.4µM	?	–
CC(C)CN(c1ccccc1)S(=O)(=O)c1nnc(NC(=O)C2CCCCC2)s1	–	·	–	–	·	–
CCn1nnc2cc(C(=O)Nc3ccc(Cl)cc3C)ccc21	–	·	–	–	·	–
CCN(CC)S(=O)(=O)c1ccc(N2CCOCC2)c(NC(=O)c2ccc(C#N)cc2)c1	11.2µM	–	–	–	–	?
O=C(CCC1CCCN(C(=O)c2cncs2)C1)NCc1ccc(F)c(F)c1 (stereo not given)	–[12.7 µM]	–	?	25.1µM	–	–
O=S(=O)(c1ccc(F)cc1)c1nc(-c2ccco2)oc1Nc1ccccc1	?	–	–	–	–	–
Cn1c(C(=O)Nc2ccc(OC(F)(F)F)cc2)cc2c(=O)n3ccccc3nc21	–	·	–	–	·	–
COc1ccc(-n2c(C)nc3cc(C(=O)NC4CCCCCC4)ccc32)cc1	–	·	–	–	·	?
Nc1c(C(=O)N/N=C/c2ccc(Cl)cc2)cnn1-c1ccccc1	–	–	–	–	–	–
Cc1ccc(NC(=O)C2(c3cccs3)CCOCC2)cc1Cl	–	·	–	–	·	–
